Experimental data: PubChem BioAssay AID651598 (Sanford-Burnham Center for Chemical Genomics, 2012)
Values joined by “and” are separate entries in the source; they are usually repeats but may differ in a detail not shown here. Identical values can stand only once.

Target: Apelin receptor (Homo sapiens) (UniProt P35414)
Experiment: APJ beta-arrestin recruitment blockade alongside CXCR6 – cell-based, DiscoveRx, panel, CHO-K1, counter-screen for CXCR6 antagonist project, SAR follow-up (AID 651598)
Conditions: CHO-K1 PathHunter beta-arrestin luminescence, antagonist mode; run 3, at 80 µM (top of the series)

Apelin receptor (Homo sapiens), sequence (P35414 whole entry, looked up): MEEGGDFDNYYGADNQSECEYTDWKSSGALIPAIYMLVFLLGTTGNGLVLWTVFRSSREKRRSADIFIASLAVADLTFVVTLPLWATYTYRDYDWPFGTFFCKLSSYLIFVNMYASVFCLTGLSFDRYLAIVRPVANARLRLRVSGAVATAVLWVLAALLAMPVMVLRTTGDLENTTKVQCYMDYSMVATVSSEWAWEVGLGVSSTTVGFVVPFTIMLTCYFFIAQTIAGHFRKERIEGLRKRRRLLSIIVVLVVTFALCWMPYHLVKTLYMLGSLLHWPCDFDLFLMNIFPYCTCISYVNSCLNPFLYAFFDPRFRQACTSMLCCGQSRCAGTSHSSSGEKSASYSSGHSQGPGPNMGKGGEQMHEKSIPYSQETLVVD

Row | Structure (SMILES) | inhibition
1 | COc1cc(C(=O)NC2CCN(CC(=O)Nc3ccccc3)CC2)cc(OC)c1OC | 19.7%
2 | COc1cc(C(=O)NC2CC3CCC(C2)N3CC(=O)Nc2ccccc2)cc(OC)c1OC (stereo not drawn) | 2.29% and 12.1%
3 | COc1cc(C(=O)NC2CC3CCCC(C2)N3CC(=O)Nc2ccccc2)cc(OC)c1OC (stereo not drawn) | -24.7% and 10.7% and 13.8%
